Measured values reported in PubChem BioAssay.
Unmarked numbers belong to inactive results. Calls of active or inactive are those of the source. Unless noted, how the calls were made is not given here.

Target: Dihydroorotate dehydrogenase (quinone), mitochondrial (Plasmodium falciparum (isolate 3D7)) (UniProt Q08210)
Assay: inhibition of P. falciparum DHODH – biochemical, C-terminal His tag, absorbance 600 nm, primary screen (AID 1175);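 further: recombinant parasite enzyme with a five histidine tag at its C terminus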
Conditions: PfDHODH enzyme, DCIP absorbance 600 nm; higher = more signal, called active from +8 up or from −8 down
Further: test concentration not given here.

Dihydroorotate dehydrogenase (quinone), mitochondrial (Plasmodium falciparum (isolate 3D7)), sequence (Q08210 whole entry, looked up): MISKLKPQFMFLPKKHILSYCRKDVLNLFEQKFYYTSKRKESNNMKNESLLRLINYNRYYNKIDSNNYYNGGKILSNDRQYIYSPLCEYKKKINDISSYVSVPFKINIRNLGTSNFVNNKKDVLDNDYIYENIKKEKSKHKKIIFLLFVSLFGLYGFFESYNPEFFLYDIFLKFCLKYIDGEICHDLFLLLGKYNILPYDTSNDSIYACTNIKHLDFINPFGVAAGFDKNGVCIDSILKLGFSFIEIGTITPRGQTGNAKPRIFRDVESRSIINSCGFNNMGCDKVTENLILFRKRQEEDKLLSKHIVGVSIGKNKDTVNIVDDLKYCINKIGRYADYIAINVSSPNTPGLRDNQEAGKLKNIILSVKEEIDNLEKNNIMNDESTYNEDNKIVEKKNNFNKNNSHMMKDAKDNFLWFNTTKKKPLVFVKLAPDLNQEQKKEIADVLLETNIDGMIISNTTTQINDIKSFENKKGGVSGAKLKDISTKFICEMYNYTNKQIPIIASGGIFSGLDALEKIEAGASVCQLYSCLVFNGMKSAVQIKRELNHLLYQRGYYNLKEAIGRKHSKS

Structure (SMILES)	composite z-score
CN(C)C(=O)[C@]1(Cc2ccccc2N=[N+]=[N-])N=C(c2ccc(OCCCO)cc2)O[C@@H]1c1ccccc1	0.209
COc1ccc(CCN2C(=O)[C@@]3(c4ccc([N+](=O)[O-])cc4)CC(=O)N(C4CCCCC4)[C@@H]3c3ccc(CO)cc32)cc1	-25.9 (active)
C[N+](C)(C)CCCCNC(=O)[C@H]1C[C@H]2C(=O)N[C@@H](Cc3ccccc3)C(=O)N2[C@H]1c1ccc(O)cc1	-30.9 (active)
O=C1O[C@H](c2ccccc2)[C@H](c2ccccc2)N2[C@H]1[C@@H](C(=O)N1CCN(c3ncccn3)CC1)[C@]1(C(=O)Nc3ccc(C#CC4=CCCCC4)cc31)[C@H]2c1ccc(O)cc1	-0.457
COC(=O)[C@@]1(Cc2ccccc2)[C@H]2c3cc(C(=O)N(C)C)n(CCSCCO)c3C[C@H]2CN1C(=O)c1ccccc1	-0.394
CC(C)OC(=O)C=C1C[C@@H](c2ccccc2C(F)(F)F)O[C@@H](c2ccccc2C(F)(F)F)O1	-1.12
COCCCNC(=O)[C@@]1(Cc2ccccc2)N=C(c2ccc(OCCCO)cc2)O[C@H]1c1ccccc1	0.282
CCCCC=C[C@@H](NC(=O)Oc1cccc(C(F)(F)F)c1)c1ccccc1	-3.25
O=C1C2C=CC(C(O)C(c3ccccc3)c3ccccc3)N(n3cnnc3)C2C(=O)N1Cc1ccccc1 (configuration not stated)	-0.436
Cc1ccc(S[C@]2(C(=O)NCC(C)C)CC(=O)N(Cc3cc(C(F)(F)F)cc(C(F)(F)F)c3)[C@@H]2c2ccc(CO)cc2I)cc1	-0.83
COc1cc2c(cc1O)C(C1CC1)N(Cc1cc3c(cc1Br)OCO3)CC2 (configuration not stated)	-1.55
CCCCC(=C=CC[C@@H](O)c1ccccc1OCCO)CCO	-0.782
C=CCOC(=O)[C@@H]1[C@H]2C(=O)O[C@H](c3ccccc3)[C@H](c3ccccc3)N2[C@H](c2ccc(OCCOC(=O)[C@@H]3C[C@@H]4C(=O)N[C@@H](Cc5ccccc5)C(=O)N4[C@@H]3c3ccc(O)cc3)cc2)[C@@]12C(=O)Nc1ccc(I)cc12	-0.0246
C=CCNC(=O)[C@@H]1[C@H]2C(=O)O[C@H](c3ccccc3)[C@H](c3ccccc3)N2[C@H](c2ccc(OCCO)cc2)[C@@]12C(=O)Nc1ccc(C#Cc3ccc(OC)cc3)cc12	-4.91
CCOC(=O)C[C@H]1[C@H](OC(=O)Cc2ccc3c(c2)OCO3)[C@@H](NC(=O)c2ccc(-c3ccccc3)cc2)c2cc(OCCCO)ccc2N1C(=O)c1ccc2ccccc2n1	-2.91
Cc1ccc(S[C@]2(C(=O)NCC(F)(F)F)CC(=O)N(C(C)C)[C@@H]2c2ccc(CO)cc2I)cc1	0.436
C=CCC(OC(C)=O)[C@@H]1[C@@H](N(Cc2ccc(-c3cccc(C(F)(F)F)c3)o2)C(=O)Cc2ccc(F)cc2)c2cc(OCCCO)ccc2N1C(=O)Cc1ccc(OC)cc1 (some centres not stated)	-1.26
COCCCN1C(=O)[C@@]2(Cc3ccccc31)c1ccccc1C(=O)N(Cc1ccccc1C(F)(F)F)[C@H]2c1ccc(CO)cc1	-20.2 (active)
CCOC1=C2C(CN(S(=O)(=O)c3ccc(C)cc3)C2c2ccc(C)cc2)C2C(=O)N(c3ccccc3)C(=O)C2C1 (configuration not stated)	-1.12
CC(C)(C)OC(=O)CC[C@@]1(C(=O)NCC(O)CO)N=C(c2ccc(OCCCO)cc2)O[C@@H]1c1ccccc1N=[N+]=[N-] (some centres not stated)	0.536
[N-]=[N+]=NCc1ccccc1C[C@]1(C(=O)N2CCOCC2)N=C(c2ccc(OCCCO)cc2)O[C@H]1c1ccccc1N=[N+]=[N-]	0.152

System: not listed separately
Assay: inhibition of PAO1 biofilm formation – strain PAO1, LB-PBS medium, absorbance 600 nm, primary screen (AID 1176)
Conditions: P. aeruginosa PAO1 growth/biofilm, A600, 12 h; higher = more signal

Structure (SMILES)	z-score
O=C1OCC=C[C@H]2OC34C=CCN(CCN5CCOCC5)C(=O)[C@H]3N(CCCO)C(=O)[C@@H]4[C@@H]12 (some centres not stated)	-0.385
[N-]=[N+]=Nc1ccccc1C[C@@]1(C(=O)NCCN2CCOCC2)N=C(c2ccc(OCCCO)cc2)O[C@@H]1c1ccccc1	-0.347
COc1ccc(C(=O)Nc2ccc(CN3C(=O)[C@@]4(O[C@@H](CCO)[C@H]([Si](C)(C)c5ccc(OC)cc5)[C@H]4C)c4ccccc43)cc2)cc1	2.25
CC(C)(C)OC(=O)CC[C@@]1(C(N)=O)N=C(c2ccc(OCCCO)cc2)O[C@@H]1c1ccccc1	0.469
COc1ccc(C(=O)Nc2ccc(CN3C(=O)[C@@]4(O[C@@H](CC(=O)N5CCC[C@H]5CO)[C@H]([Si](C)(C)c5ccc(OC)cc5)[C@H]4C)c4ccccc43)cc2)cc1	1.58
CN1C(=O)C2C=CC(C(O)C3CCCCC3)N(Nc3ccc([N+](=O)[O-])cc3[N+](=O)[O-])C2C1=O (configuration not stated)	-0.159
CN1C(=O)C2C=CC(C(O)Cc3ccccc3)N(Nc3ccccc3)C2C1=O (configuration not stated)	1.07
COc1ccc(CCNC(=O)[C@@]2(Sc3ccc(C)cc3)CC(=O)N(C3CCCCC3)[C@@H]2c2ccc(CO)cc2I)cc1	1.34
O=C1OCCC/C=C\[C@H]2OC34C=CCN(CCN5CCOCC5)C(=O)[C@H]3N(CCCO)C(=O)[C@@H]4C12 (some centres not stated)	-0.525
C=CCC(OC(C)=O)[C@@H]1[C@@H](N(Cc2ccc(-c3ccccc3)cc2)C(=O)Cc2ccc(F)cc2)c2cc(OCCCO)ccc2N1C(=O)c1ccc(-c2ccccc2)cc1 (some centres not stated)	-0.124
O=C(c1ccccc1)N1Cc2ccccc2[C@@H]2OC(c3ccc(OCCCO)cc3)=N[C@]2(Cc2ccccc2)C1=O	2.05
COC(=O)C(CC#Cc1ccc2c(c1)[C@]1(C(=O)N2)[C@H](C(=O)O)[C@H]2C(=O)O[C@H](c3ccccc3)[C@H](c3ccccc3)N2[C@@H]1c1ccc(O)cc1)C(=O)OC	1.03
O=C1NCC(=O)N2[C@@H]1C[C@@H](C(=O)O)[C@H]2c1cccc(OCCO)c1	-0.53
C=CCNC(=O)[C@@H]1[C@H]2C(=O)O[C@H](c3ccccc3)[C@H](c3ccccc3)N2[C@H](c2ccc(OCCO)cc2)[C@@]12C(=O)Nc1ccc(C#CCCO)cc12	1.66
C=C(/C(=C/C[C@@H](OC(C)=O)c1ccc(OCCO)cc1)c1cnc2ccccc2c1)C(C)C	-0.165
CN(C)C(=O)[C@]1(Cc2ccccc2N=[N+]=[N-])N=C(c2ccc(OCCCO)cc2)O[C@@H]1c1ccccc1	-1.49
COc1ccc(CCN2C(=O)[C@@]3(c4ccc([N+](=O)[O-])cc4)CC(=O)N(C4CCCCC4)[C@@H]3c3ccc(CO)cc32)cc1	0.944
C[N+](C)(C)CCCCNC(=O)[C@H]1C[C@H]2C(=O)N[C@@H](Cc3ccccc3)C(=O)N2[C@H]1c1ccc(O)cc1	0.516

Structure (SMILES)	z-score
O=C1O[C@H](c2ccccc2)[C@H](c2ccccc2)N2[C@H]1[C@@H](C(=O)N1CCN(c3ncccn3)CC1)[C@]1(C(=O)Nc3ccc(C#CC4=CCCCC4)cc31)[C@H]2c1ccc(O)cc1	0.902
COC(=O)[C@@]1(Cc2ccccc2)[C@H]2c3cc(C(=O)N(C)C)n(CCSCCO)c3C[C@H]2CN1C(=O)c1ccccc1	0.15
CC(C)OC(=O)C=C1C[C@@H](c2ccccc2C(F)(F)F)O[C@@H](c2ccccc2C(F)(F)F)O1	-0.212
COCCCNC(=O)[C@@]1(Cc2ccccc2)N=C(c2ccc(OCCCO)cc2)O[C@H]1c1ccccc1	0.19
CCCCC=C[C@@H](NC(=O)Oc1cccc(C(F)(F)F)c1)c1ccccc1	2.62
O=C1C2C=CC(C(O)C(c3ccccc3)c3ccccc3)N(n3cnnc3)C2C(=O)N1Cc1ccccc1 (configuration not stated)	0.285
Cc1ccc(S[C@]2(C(=O)NCC(C)C)CC(=O)N(Cc3cc(C(F)(F)F)cc(C(F)(F)F)c3)[C@@H]2c2ccc(CO)cc2I)cc1	-0.522
COc1cc2c(cc1O)C(C1CC1)N(Cc1cc3c(cc1Br)OCO3)CC2 (configuration not stated)	0.571
CCCCC(=C=CC[C@@H](O)c1ccccc1OCCO)CCO	0.118
C=CCOC(=O)[C@@H]1[C@H]2C(=O)O[C@H](c3ccccc3)[C@H](c3ccccc3)N2[C@H](c2ccc(OCCOC(=O)[C@@H]3C[C@@H]4C(=O)N[C@@H](Cc5ccccc5)C(=O)N4[C@@H]3c3ccc(O)cc3)cc2)[C@@]12C(=O)Nc1ccc(I)cc12	2.1
C=CCNC(=O)[C@@H]1[C@H]2C(=O)O[C@H](c3ccccc3)[C@H](c3ccccc3)N2[C@H](c2ccc(OCCO)cc2)[C@@]12C(=O)Nc1ccc(C#Cc3ccc(OC)cc3)cc12	1.81
CCOC(=O)C[C@H]1[C@H](OC(=O)Cc2ccc3c(c2)OCO3)[C@@H](NC(=O)c2ccc(-c3ccccc3)cc2)c2cc(OCCCO)ccc2N1C(=O)c1ccc2ccccc2n1	-0.906
Cc1ccc(S[C@]2(C(=O)NCC(F)(F)F)CC(=O)N(C(C)C)[C@@H]2c2ccc(CO)cc2I)cc1	0.786
C=CCC(OC(C)=O)[C@@H]1[C@@H](N(Cc2ccc(-c3cccc(C(F)(F)F)c3)o2)C(=O)Cc2ccc(F)cc2)c2cc(OCCCO)ccc2N1C(=O)Cc1ccc(OC)cc1 (some centres not stated)	0.0186
COCCCN1C(=O)[C@@]2(Cc3ccccc31)c1ccccc1C(=O)N(Cc1ccccc1C(F)(F)F)[C@H]2c1ccc(CO)cc1	4.64
CCOC1=C2C(CN(S(=O)(=O)c3ccc(C)cc3)C2c2ccc(C)cc2)C2C(=O)N(c3ccccc3)C(=O)C2C1 (configuration not stated)	-0.2
CC(C)(C)OC(=O)CC[C@@]1(C(=O)NCC(O)CO)N=C(c2ccc(OCCCO)cc2)O[C@@H]1c1ccccc1N=[N+]=[N-] (some centres not stated)	-0.127
[N-]=[N+]=NCc1ccccc1C[C@]1(C(=O)N2CCOCC2)N=C(c2ccc(OCCCO)cc2)O[C@H]1c1ccccc1N=[N+]=[N-]	-0.357
